Experimental data reported in PubChem BioAssay (NCI).
About 83,000 compounds went through this panel and 20% of them were active in at least one assay; those are over-represented in the sample as a whole.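 Cell lines were cultured in 96-well plates, exposed to a single compound concentration, and assessed for percent growth 48 hours later.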 Unmarked numbers belong to inactive results. Calls of active or inactive are those of the source.

The molecules below were run on KM12 colon (assay: NCI-60 one-dose screen, 48 h (100 = growth as untreated, 0 = no growth, -100 = all killed)). Settings: 10 µM unless noted.
Procedure: Growth inhibition of the KM12 human tumor cell line is measured as a screen for anti-cancer activity. Cells are grown in 96 well plates and exposed to the test compound for 48 hours. Compounds are tested at a single concentration, which is 10^-5 M for most compounds. The reported endpoint is percent growth (GI% or GIPRCNT), where numbers from 0 - 100% represent growth inhibition, and numbers from -100% - 0 represent cell death. For example, a value of 40 represents 60% growth inhibition. A value of 0 means no net growth occurred over the course of the experiment. A value of -40 indicates 40% of cells at the beginning of the experiment died by the end of the experiment. A value of -100 means all cells are dead at the end of the experiment.
NCI-60 Human Tumor Cell Lines Screen was performed using the standard one-dose NCI protocol, which is described in more detail at https://dtp.cancer.gov/discovery_development/nci-60/default.htm.
Compounds with GIPRCNT values below 10 were considered active. Activity score was based on GIPRCNT using the following formula: […]
Score is 0 for GIPRCNT values of 100 or above, 50 for GIPRCNT values of 0, and 100 for GIPRCNT values of -100.

| SMILES | growth |
| --- | --- |
| Nc1nonc1-n1nncc1-c1cccnc1 | 105% |
| COC(=O)[C@H]1CCCN1C(=O)[C@H]1CCCN1C(=O)[C@H](Cc1c[nH]c2ccccc12)NC(=S)Nc1cc(C(F)(F)F)cc(C(F)(F)F)c1 | 36.4% |
| CCCCCCc1cc2cc(-c3nc4ccccc4[nH]3)c(=Nc3ccccc3C)oc2cc1O | 36.4% |
| CCOC(=O)c1ccc2[nH]c(-c3ccccc3)cc(=O)c2c1 | 105% |
| CCOC(=O)C(CC(=O)O)=C(C(=O)OCC)C(=O)OCC | 103% |
| CCN(CCO)CCNc1ccc(C)c2sc3cc(Cl)ccc3c(=O)c12 | 7.87% (active) |
| CCCCC(O)(c1ccc(Cl)cc1)C(CN1CCOCC1)c1ccc(Cl)cc1 (stereo not given) | 32.5% |
| COc1ccc(C)c2sc(N(Cc3cccnc3)C(=O)c3ccc(C#N)cc3)nc12 | 18.2% |
| COc1cc(C2C(C#N)=C(N)OC3=C2C(=O)c2ccccc2C3=O)cc(OC)c1O (stereo not given) | 14% |
| COc1cc2cc3c(=O)n4c(cc5cc(OC)ncc54)c(=O)n3c2cn1 | 105% |
| O=C(Nc1ccccc1O)c1ccc(-c2ccc(Cl)cc2Cl)o1 | 78.8% |
| CCN1C(=O)N(c2ccccc2)C2Nn3c(s/c(=C4\C(=O)N(C(C)C)c5ccccc54)c3=O)=NC21 (stereo not given) | 105% |
| COc1cc(NC(=O)CCSc2nc3ccccc3c(=O)n2Cc2ccccc2)cc(OC)c1OC | 87.1% |
| COc1nccc2cc3c(=O)n4c(cc5ccccc54)c(=O)n3c12 | 103% |
| CCOc1cccc(/C=N/NC(=O)C(=O)Nc2cccc(C(F)(F)F)c2)c1O | 27.8% |
| CC[C@]1(O)C[C@@H]2CN(CCc3c([nH]c4ccccc34)[C@@](C(=O)OC)(c3cc4c(cc3OC)N(C)[C@H]3[C@@](O)(C(=O)OC)[C@H](OC(=O)CCCBr)[C@]5(CC)C=CCN6CC[C@]43[C@@H]65)C2)C1 | 7.23% (active) |
| O=C(/C=C/c1ccccn1)c1ccc(OCc2nnc(-c3ccc(Cl)cc3)o2)cc1 | -69.9% (active) |
| COc1ccc(N)c(-c2cc3c(c4c2[nH]c2ccc(OC)cc24)CCCC3)c1 | 80.2% |
| COc1ccc(-c2nocc2-c2cccs2)cc1 | 104% |
| Brc1ccc(Oc2ccc(Nc3ncnc4onc(-c5ccccc5)c34)cc2)cc1 | 99.6% |

| SMILES | growth |
| --- | --- |
| O=C1c2ccc3c4c(ccc(c24)C(=O)N1CCCCO)C(=O)N(CCCCO)C3=O | 95.3% |
| COc1cc(C(C)n2cc(-c3ccccc3)nn2)ccc1OC1CCCCC1 (stereo not given) | 77.9% |
| CCOc1c(Br)cc(C2C(C(=O)OC)=CN(C)C=C2C(=O)OC)cc1OC | 61.9% |
| COc1ccc(/C=C/C(=O)c2ccc(Nc3nc(NCCO)nc(Nc4ccc(Cl)cc4)n3)cc2)cc1 | 41% |
| CC[C@@H](C)[C@H](NC(=O)Cn1cc(CNC(=O)[C@@H](NC(=O)OCc2ccccc2)C(C)C)nn1)C(=O)O | 109% |
| O=C(Nc1ccc(N2CCNCC2)cc1)c1[nH]ncc1Nc1cc(C2CC2)ncn1 | 21.1% |
| C1=CC2(C=C1)OC21CCC2(C=CC3(C2)OC3C2CCCCC2)CC1 (stereo not given) | 105% |
| O=c1oc2ccc(Cl)cc2c(=O)n1-c1ccc(Cl)cc1F | -9.11% (active) |
| O=C(c1ccccc1)N(C(=S)NCCc1ccc(Cl)cc1)c1ccccc1 | 52.3% |
| O=Cc1c(OCc2cnnn2CC(=O)Nc2ccc(Cl)cc2)ccc2ccccc12 | 101% |
| O=C(CCc1nnc2sc(COc3ccccc3)nn12)c1nc2ncccc2[nH]1 | 99.8% |
| COc1ccc(C2c3ccc4ccccc4c3Oc3ncn(CCCn4ccnc4)c(=N)c32)cc1OC (stereo not given) | 84.2% |
| O=C(NCc1ccco1)C1CN(c2ccc(Cl)cc2)N(c2ccc(Cl)cc2)C1=O (stereo not given) | 22.3% |
| O=C(NC1CCN(Cc2ccccc2)CC1)c1cc2nc(-c3ccc(Cl)s3)cc(C(F)(F)F)n2n1 | 37.1% |
| O=C1/C=C/[C@@H](O)[C@@H]2C[C@@H](O)C[C@H]2/C=C/CCCCO1 | -51.1% (active) |
| O=C(c1ccccc1)N(CCc1ccc(Cl)cc1)C(=S)N(C(=O)c1ccccc1)c1ccccc1 | 56.5% |
| COc1c(B(O)O)cccc1-c1nc2ccc3[nH]ncc3c2c2c1C1CCC2C1 (stereo not given) | 25.3% |
| COC(=O)/C(CCC=C(C)C)=C1\[C@@H](OC(C)=O)C[C@@]2(C)[C@H]1CC(=O)N[C@H]1[C@@]3(C)CCNC(=O)[C@@H](C)[C@@H]3CC[C@@]12C | 102% |
| COc1ccc(C(=O)Nc2ccc3nc(N4CCCCC4)cc(C)c3c2)cc1OC | 23.7% |
| COc1cc(/C=C2\CN(C)C/C(=C\c3cc(CN4CCOCC4)c(O)c(OC)c3)C2=O)cc(CN2CCOCC2)c1O | 37.4% |
